For some assays here: Measured potencies and affinities stand elsewhere. The source made the active and inactive calls. Unless noted, the rule behind the calls is not given here.
Target: Protein kinase 7 (PK7), Plasmodium falciparum 3D7 (PF3D7_0213400) (UniProt Q7YTF7)
Assay: inhibition of Plasmodium PK7 catalytic activity – biochemical, TCAMS antimalarial set, Kinase-Glo luminescence (AID 1159587)
Details: recombinant PfPK7, Kinase-Glo ATP depletion luminescence

Protein kinase 7 (PK7), Plasmodium falciparum 3D7 (PF3D7_0213400), sequence (Q7YTF7 1-343): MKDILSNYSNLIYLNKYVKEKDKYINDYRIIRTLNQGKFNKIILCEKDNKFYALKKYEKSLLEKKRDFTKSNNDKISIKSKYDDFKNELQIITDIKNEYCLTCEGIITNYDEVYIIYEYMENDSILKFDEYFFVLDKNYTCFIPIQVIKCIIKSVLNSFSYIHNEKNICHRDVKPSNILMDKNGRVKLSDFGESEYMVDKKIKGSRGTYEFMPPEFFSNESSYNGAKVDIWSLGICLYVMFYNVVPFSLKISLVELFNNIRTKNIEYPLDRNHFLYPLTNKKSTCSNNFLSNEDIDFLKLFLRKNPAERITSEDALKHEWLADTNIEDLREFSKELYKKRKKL

outcome, inactive:
CN1CCN(c2ccnc3cc4c(cc23)N(C(=O)Nc2ccc3c(c2)CCCC3=O)CC4)CC1, CCCCOC(=O)NCCCC[C@H](NC(=O)OC(C)(C)C)C(=O)N[C@H](C(=O)OC(c1ccccc1)c1ccccc1)[C@H]1O[C@@H](n2ccc(=O)[nH]c2=O)[C@@H]2OC(C)(C)O[C@@H]21, COCCNCc1ccc(-c2cccc(CNc3ccc(OC)cc3)c2)cc1, Cc1ccc(NC(=O)c2ccc3ncccc3c2)cc1OC1CCN(Cc2ccc(F)cc2)C1 (stereo not given), Cc1ccc(CCC(C)NCC(O)c2cccc(Cl)c2)cc1 (stereo not given), CCCNC(=O)Nc1cc2cc(-c3cccc(CN4CCCCC4)c3)ccc2n2c(C)nnc12, CCC[C@@H]([C@@H](CC1CCCCC1)C(=O)N[C@@H](CCCCNS(C)(=O)=O)C(=O)Nc1nccs1)N(O)C=O, COc1cc(O)c2c(=O)c(OC)c(-c3cccc(Cl)c3OC3O[C@H](CO)[C@@H](O)[C@H](O)[C@H]3O)oc2c1OC (stereo not given in full), Nc1nc(N)c2cc(NC(=O)c3ccc(Cl)c(Cl)c3)ccc2n1, CN1CCN(CC2(Nc3nccc(NCCc4cn(C)c5ccccc45)n3)CCCCC2)CC1, COc1cc(Cc2cnc(N)nc2N)cc(OCCCCCC(=O)O)c1OC, Cc1cc(-c2cccc(CNCc3ccccc3)c2)ccc1S(=O)(=O)NCCN1CCCC1, CC1CN(Cc2cccc(C#N)c2)CCN1c1ccc(NC(=O)c2cccs2)cc1 (stereo not given), Cc1cc(N[C@@H](Cc2ccccc2)C(=O)NCc2cccc(F)c2)nc(NCCCOC(C)C)n1, O=C(Nc1ccccc1Oc1ccccc1)NC1CCN(c2ccnc3cc(Cl)ccc23)C1 (stereo not given), CCCOc1ccc(CCCON2C(N)=NC(N)=NC2(C)C)cc1, CC(=O)NC(c1cccs1)c1cc(Cl)c2cccnc2c1O (stereo not given), CC(Nc1ncc(-c2ccsc2)c(-c2nccs2)n1)c1ccc2c(c1)OCCO2 (stereo not given), O=C(/C=C/c1ccc(Cl)c(Cl)c1)NCCCCCN1CCC(NC(=O)Nc2ccc(OC(F)F)cc2)CC1, O=C(Nc1ccc(OC2CCN(Cc3ccsc3)C2)c(Cl)c1)c1ccsc1 (stereo not given), CCn1c(-c2nc(-c3ccc4c(c3)OCO4)cnc2N)nc2cnccc21, Cc1cc(-c2ccc3c(c2)CCN(CCCOc2ccc4c(c2)CCN4C(=O)/C=C/c2ccccc2Cl)CC3)no1, O=C(c1ccc(Cl)cc1)N1CCCC(C(=O)N(Cc2nnc(-c3ccccc3Cl)o2)C2CC2)C1 (stereo not given), O=C(CNC(=O)c1ccc(O)cc1)Nc1cccc(-c2cccc(-c3nc4ccc(C(F)(F)F)cc4[nH]3)c2)c1, O=c1cc(N2CCNCC2)c(Cl)nn1Cc1ccc(NS(=O)(=O)c2ccc(Oc3ccccc3)cc2)cc1, Cc1ccc(O)cc1Nc1ccnc2ccc(-c3csc(CNCCN4CCOCC4)n3)cc12, CN(C)CCNc1ncnc2c1[nH]c1ccc(Cl)cc12, CCc1ccc(CN2CCC(NC(=O)c3ccc(-c4ccc(N(C)C)cc4)s3)CC2)cc1, Nc1ccc(Nc2ccnc3ccc(C(F)(F)F)cc23)cc1O, O=C(Nc1ccc(Oc2ccccc2)cc1)N1CCC(CCN2CCC(c3c[nH]c4ccccc34)CC2)CC1, CN1CCC(NCc2ccc(-c3ccc(C(F)(F)F)cc3)cc2)CC1, O=C(/C=C/c1ccc(Cl)c(Cl)c1)NCCCCCCN1CCCN(C(=O)Nc2ccc(C(F)(F)F)cc2)CC1, COc1ccccc1NC(=O)NC1CCN(CCCCCNC(=O)/C=C/c2ccc(Cl)c(Cl)c2)CC1, Oc1cccc(Nc2nc(NCc3ccco3)c3ccccc3n2)c1, COCCNC(=O)c1ccc(OC2CCN(Cc3ccc(F)c(F)c3)CC2)c(Cl)c1, O=C(Nc1cccc(-c2ccc(-c3nc4ccccc4[nH]3)cc2)c1)c1cccnc1, Cc1ccccc1C1CCN(C2CCC(NC(=O)c3cc(-c4ccc(Cl)cc4)cs3)CC2)CC1 (stereo not given), CC(=O)Nc1nnc(SCc2c(C)cc(C(C)(C)C)cc2C)s1, Nc1ccc(-c2ccc(NC(=O)Nc3ccccc3)cc2)cn1, COc1cccc2c(NCCNc3ccnc4c(OC)cccc34)ccnc12

Target: Calcium-dependent protein kinase 4 (Plasmodium falciparum (isolate 3D7)) (UniProt Q8IBS5)
Sequence (Q8IBS5 whole entry, looked up): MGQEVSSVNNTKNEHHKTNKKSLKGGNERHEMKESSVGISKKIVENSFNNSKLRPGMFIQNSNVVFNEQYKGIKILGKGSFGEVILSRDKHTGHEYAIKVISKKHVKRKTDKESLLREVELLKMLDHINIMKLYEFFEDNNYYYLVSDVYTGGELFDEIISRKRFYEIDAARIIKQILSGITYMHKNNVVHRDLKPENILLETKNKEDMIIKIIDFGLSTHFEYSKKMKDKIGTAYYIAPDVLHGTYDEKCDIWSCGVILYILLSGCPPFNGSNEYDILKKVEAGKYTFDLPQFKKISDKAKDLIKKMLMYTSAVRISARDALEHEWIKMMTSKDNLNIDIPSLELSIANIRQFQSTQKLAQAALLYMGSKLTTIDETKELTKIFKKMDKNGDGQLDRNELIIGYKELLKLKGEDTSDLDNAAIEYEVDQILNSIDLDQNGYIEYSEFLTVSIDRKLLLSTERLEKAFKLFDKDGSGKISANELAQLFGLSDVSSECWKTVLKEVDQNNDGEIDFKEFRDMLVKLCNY
Assay: PfCDPK4 kinase inhibitors, biochemical, TCAMS library (AID 1159588; cut-off not given, nearly all actives have IC50 up to about 0.91 µM)
Details: recombinant PfCDPK4, Kinase-Glo ATP depletion luminescence

outcome, inactive:
CN1CCN(c2ccnc3cc4c(cc23)N(C(=O)Nc2ccc3c(c2)CCCC3=O)CC4)CC1, CCCCOC(=O)NCCCC[C@H](NC(=O)OC(C)(C)C)C(=O)N[C@H](C(=O)OC(c1ccccc1)c1ccccc1)[C@H]1O[C@@H](n2ccc(=O)[nH]c2=O)[C@@H]2OC(C)(C)O[C@@H]21, COCCNCc1ccc(-c2cccc(CNc3ccc(OC)cc3)c2)cc1, Cc1ccc(NC(=O)c2ccc3ncccc3c2)cc1OC1CCN(Cc2ccc(F)cc2)C1 (stereo not given), Cc1ccc(CCC(C)NCC(O)c2cccc(Cl)c2)cc1 (stereo not given), CCCNC(=O)Nc1cc2cc(-c3cccc(CN4CCCCC4)c3)ccc2n2c(C)nnc12, CCC[C@@H]([C@@H](CC1CCCCC1)C(=O)N[C@@H](CCCCNS(C)(=O)=O)C(=O)Nc1nccs1)N(O)C=O, COc1cc(O)c2c(=O)c(OC)c(-c3cccc(Cl)c3OC3O[C@H](CO)[C@@H](O)[C@H](O)[C@H]3O)oc2c1OC (stereo not given in full), Nc1nc(N)c2cc(NC(=O)c3ccc(Cl)c(Cl)c3)ccc2n1, CN1CCN(CC2(Nc3nccc(NCCc4cn(C)c5ccccc45)n3)CCCCC2)CC1, COc1cc(Cc2cnc(N)nc2N)cc(OCCCCCC(=O)O)c1OC, Cc1cc(-c2cccc(CNCc3ccccc3)c2)ccc1S(=O)(=O)NCCN1CCCC1, CC1CN(Cc2cccc(C#N)c2)CCN1c1ccc(NC(=O)c2cccs2)cc1 (stereo not given), Cc1cc(N[C@@H](Cc2ccccc2)C(=O)NCc2cccc(F)c2)nc(NCCCOC(C)C)n1, O=C(Nc1ccccc1Oc1ccccc1)NC1CCN(c2ccnc3cc(Cl)ccc23)C1 (stereo not given), CCCOc1ccc(CCCON2C(N)=NC(N)=NC2(C)C)cc1, CC(=O)NC(c1cccs1)c1cc(Cl)c2cccnc2c1O (stereo not given), CC(Nc1ncc(-c2ccsc2)c(-c2nccs2)n1)c1ccc2c(c1)OCCO2 (stereo not given), O=C(/C=C/c1ccc(Cl)c(Cl)c1)NCCCCCN1CCC(NC(=O)Nc2ccc(OC(F)F)cc2)CC1, O=C(Nc1ccc(OC2CCN(Cc3ccsc3)C2)c(Cl)c1)c1ccsc1 (stereo not given), CCn1c(-c2nc(-c3ccc4c(c3)OCO4)cnc2N)nc2cnccc21, Cc1cc(-c2ccc3c(c2)CCN(CCCOc2ccc4c(c2)CCN4C(=O)/C=C/c2ccccc2Cl)CC3)no1, O=C(c1ccc(Cl)cc1)N1CCCC(C(=O)N(Cc2nnc(-c3ccccc3Cl)o2)C2CC2)C1 (stereo not given), O=C(CNC(=O)c1ccc(O)cc1)Nc1cccc(-c2cccc(-c3nc4ccc(C(F)(F)F)cc4[nH]3)c2)c1, O=c1cc(N2CCNCC2)c(Cl)nn1Cc1ccc(NS(=O)(=O)c2ccc(Oc3ccccc3)cc2)cc1, Cc1ccc(O)cc1Nc1ccnc2ccc(-c3csc(CNCCN4CCOCC4)n3)cc12, CN(C)CCNc1ncnc2c1[nH]c1ccc(Cl)cc12, CCc1ccc(CN2CCC(NC(=O)c3ccc(-c4ccc(N(C)C)cc4)s3)CC2)cc1, Nc1ccc(Nc2ccnc3ccc(C(F)(F)F)cc23)cc1O, O=C(Nc1ccc(Oc2ccccc2)cc1)N1CCC(CCN2CCC(c3c[nH]c4ccccc34)CC2)CC1, CN1CCC(NCc2ccc(-c3ccc(C(F)(F)F)cc3)cc2)CC1, O=C(/C=C/c1ccc(Cl)c(Cl)c1)NCCCCCCN1CCCN(C(=O)Nc2ccc(C(F)(F)F)cc2)CC1, COc1ccccc1NC(=O)NC1CCN(CCCCCNC(=O)/C=C/c2ccc(Cl)c(Cl)c2)CC1, Oc1cccc(Nc2nc(NCc3ccco3)c3ccccc3n2)c1, COCCNC(=O)c1ccc(OC2CCN(Cc3ccc(F)c(F)c3)CC2)c(Cl)c1, O=C(Nc1cccc(-c2ccc(-c3nc4ccccc4[nH]3)cc2)c1)c1cccnc1, Cc1ccccc1C1CCN(C2CCC(NC(=O)c3cc(-c4ccc(Cl)cc4)cs3)CC2)CC1 (stereo not given), CC(=O)Nc1nnc(SCc2c(C)cc(C(C)(C)C)cc2C)s1, Nc1ccc(-c2ccc(NC(=O)Nc3ccccc3)cc2)cn1, COc1cccc2c(NCCNc3ccnc4c(OC)cccc34)ccnc12
